Measurements reported in PubChem BioAssay (Tox21).
Values without a mark were called inactive. Results filed as inconclusive are left out. Where a call stands in place of a potency, no number is given. Calls of active or inactive are those of the source. Unless noted, the call rests on the fitted dose curve; in most records, active means well fitted curve in the direction sought with a large enough effect in the repeat runs; inconclusive means weak or mixed curves; inactive means no such curve, though single readings can be large; an effect the other way counts as inactive or inconclusive.

Legend:
[1] = qHTS assay to identify small molecule agonists of the androgen receptor (AR) signaling pathway in the presence of an antagonist - cell viability counter screen (AID 1259379);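 further: MDA-kb2 human breast cancer cells carrying an MMTV luciferase reporter; series mostly up to about 92 µM; nearly all actives have a fitted effect of over 25% in size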
In short: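 Cells: MDA-kb2 (MMTV-luc, AR and GR elements), 3,000/well, 5 hr settle. Added: nilutamide 3.0uM final, then compounds (15 conc.). Incubation: 16 hr, 37C, no CO2. Read-out: CellTiter-Fluor, 1 hr, fluorescence.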

[2] = qHTS assay to identify small molecule agonists of the estrogen receptor beta (ER-beta) signaling pathway - cell viability counter screen (AID 1259380); further: nearly all actives have a fitted effect of over 30% in size
In short: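 HEK293T ER-beta-UAS-bla; 2% CS-FBS; 6 hr pre-plate, 16 hr cpd at 37C/5% CO2; LiveBLAzer read first, then CellTiter-Glo 30 min RT, luminescence.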

[3] = qHTS assay to identify small molecule antagonists of the estrogen receptor beta (ER-beta) signaling pathway - cell viability counter screen (AID 1259382);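 further: HEK293T cells carrying ER-beta-UAS-bla reporter stimulated with estradiol; series mostly up to about 92 µM; nearly all actives have a fitted effect of over 55% in size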
In short: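 Cells: ER-beta-UAS-bla HEK293T, 2,000/well, 2% CS-FBS, 6 hr settle. Cpd + E2 (1nM final), 16 hr, 37C/5% CO2. Bla FRET substrate 2 hr RT, then CellTiter-Glo 30 min RT, luminescence.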

[4] = target: Estrogen receptor (Homo sapiens) (UniProt P03372); assay: qHTS assay to identify small molecule agonists of the estrogen receptor alpha (ER-alpha) signaling pathway in the presence of an antagonist (AID 1259383; calls by dose curve; further: top concentration of the series differs between compounds; nearly all actives have a fitted effect of over 15% in size)
Sequence of Estrogen receptor (Homo sapiens) (P03372 whole entry, looked up): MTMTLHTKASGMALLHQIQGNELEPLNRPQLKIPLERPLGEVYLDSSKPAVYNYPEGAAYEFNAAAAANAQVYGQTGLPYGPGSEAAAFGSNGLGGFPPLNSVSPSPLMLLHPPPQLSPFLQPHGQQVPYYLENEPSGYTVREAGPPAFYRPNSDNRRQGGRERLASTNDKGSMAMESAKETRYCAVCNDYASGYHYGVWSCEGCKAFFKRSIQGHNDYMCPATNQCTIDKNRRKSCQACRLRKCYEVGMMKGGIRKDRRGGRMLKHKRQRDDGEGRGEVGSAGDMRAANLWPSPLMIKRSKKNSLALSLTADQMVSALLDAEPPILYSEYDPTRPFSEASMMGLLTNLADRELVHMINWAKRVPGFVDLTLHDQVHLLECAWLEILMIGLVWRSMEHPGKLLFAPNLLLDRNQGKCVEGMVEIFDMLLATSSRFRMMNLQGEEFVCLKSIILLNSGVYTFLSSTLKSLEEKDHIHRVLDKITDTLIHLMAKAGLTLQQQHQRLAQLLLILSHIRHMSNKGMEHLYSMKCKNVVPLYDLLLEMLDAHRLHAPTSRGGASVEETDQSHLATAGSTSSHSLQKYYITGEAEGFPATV
In short: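 VM7Luc4E2, endog. ER-alpha + 4×ERE-luc; charcoal-stripped FBS, phenol red-free, 5 d; 24hr plating; +10.0nM ICI-182,780 (final); cpds 15 conc, 22hr, 37C/5% CO2; ONE-Glo luminescence.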

[5] = qHTS assay to identify small molecule agonists or antagonists of the thyroid stimulating hormone receptor (TSHR) signaling pathway - wild type cell line counter screen (AID 1259384; calls by dose curve)
In short: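 Counter screen in untransfected Hek293: compounds (15-point titration, triplicate) plus phosphodiesterase inhibitor Ro20-1724 added after 18 h plating; 30 min RT. Intracellular cAMP via competitive d2/cryptate immunoassay, 1 h incubation.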

[6] = target: Thyrotropin receptor (Homo sapiens) (UniProt P16473); assay: qHTS assay to identify small molecule antagonists of the thyroid stimulating hormone receptor (TSHR) signaling pathway (AID 1259385; calls by dose curve; further: nearly all actives have a fitted effect of over 20% in size)
Sequence of Thyrotropin receptor (Homo sapiens) (P16473 whole entry, looked up): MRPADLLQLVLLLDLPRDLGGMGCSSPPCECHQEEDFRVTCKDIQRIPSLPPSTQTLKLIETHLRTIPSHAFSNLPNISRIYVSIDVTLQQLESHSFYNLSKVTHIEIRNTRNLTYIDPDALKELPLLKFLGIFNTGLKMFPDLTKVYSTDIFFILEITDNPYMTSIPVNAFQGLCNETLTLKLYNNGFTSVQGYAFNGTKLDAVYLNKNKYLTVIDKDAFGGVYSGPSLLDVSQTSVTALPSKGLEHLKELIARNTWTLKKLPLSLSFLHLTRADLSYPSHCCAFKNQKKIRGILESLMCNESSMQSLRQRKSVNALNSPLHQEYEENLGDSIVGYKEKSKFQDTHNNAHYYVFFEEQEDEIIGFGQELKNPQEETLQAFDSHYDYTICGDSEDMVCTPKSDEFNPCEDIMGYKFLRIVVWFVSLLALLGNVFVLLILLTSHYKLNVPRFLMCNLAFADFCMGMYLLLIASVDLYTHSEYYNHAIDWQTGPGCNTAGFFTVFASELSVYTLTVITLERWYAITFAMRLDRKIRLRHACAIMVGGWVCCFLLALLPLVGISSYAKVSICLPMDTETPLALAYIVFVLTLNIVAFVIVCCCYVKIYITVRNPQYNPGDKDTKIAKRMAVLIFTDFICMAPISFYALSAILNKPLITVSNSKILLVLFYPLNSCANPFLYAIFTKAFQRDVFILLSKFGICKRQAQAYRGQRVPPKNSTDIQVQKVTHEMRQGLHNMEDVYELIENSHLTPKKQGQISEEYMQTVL
In short: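 Antagonist mode: compound-treated TSHR-expressing HEK293 cells were stimulated with 1.5 ng/mL TSH (final) in presence of Ro20-1724 for 30 min at RT. HTRF cAMP detection after 1 h; each compound tested at 15 concentrations, triplicate.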

[7] = qHTS assay to identify small molecule agonists of the estrogen receptor alpha (ER-alpha) signaling pathway in the presence of an antagonist - cell viability counter screen (AID 1259386);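 further: series mostly up to about 92 µM; cells exposed to compounds for 22 h at 37 °C before the viability read; nearly all actives have a fitted effect of over 30% in size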
In short: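 VM7Luc4E2, stripped-serum pre-culture 5 d; 24hr plating; +ICI-182,780 10.0nM final; cpds 15 conc, 22hr, 37C/5% CO2; CellTiter-Fluor added at 21hr, fluorescence 1hr later.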

[8] = target: Progesterone receptor (Homo sapiens) (UniProt P06401); assay: qHTS assay to identify small molecule agonists of the progesterone receptor (PR) signaling pathway (AID 1346784; calls by dose curve; further: nearly all actives have a fitted effect of over 30% in size; further: potency means the concentration at half of the fitted maximal effect)
Sequence of Progesterone receptor (Homo sapiens) (P06401 whole entry, looked up): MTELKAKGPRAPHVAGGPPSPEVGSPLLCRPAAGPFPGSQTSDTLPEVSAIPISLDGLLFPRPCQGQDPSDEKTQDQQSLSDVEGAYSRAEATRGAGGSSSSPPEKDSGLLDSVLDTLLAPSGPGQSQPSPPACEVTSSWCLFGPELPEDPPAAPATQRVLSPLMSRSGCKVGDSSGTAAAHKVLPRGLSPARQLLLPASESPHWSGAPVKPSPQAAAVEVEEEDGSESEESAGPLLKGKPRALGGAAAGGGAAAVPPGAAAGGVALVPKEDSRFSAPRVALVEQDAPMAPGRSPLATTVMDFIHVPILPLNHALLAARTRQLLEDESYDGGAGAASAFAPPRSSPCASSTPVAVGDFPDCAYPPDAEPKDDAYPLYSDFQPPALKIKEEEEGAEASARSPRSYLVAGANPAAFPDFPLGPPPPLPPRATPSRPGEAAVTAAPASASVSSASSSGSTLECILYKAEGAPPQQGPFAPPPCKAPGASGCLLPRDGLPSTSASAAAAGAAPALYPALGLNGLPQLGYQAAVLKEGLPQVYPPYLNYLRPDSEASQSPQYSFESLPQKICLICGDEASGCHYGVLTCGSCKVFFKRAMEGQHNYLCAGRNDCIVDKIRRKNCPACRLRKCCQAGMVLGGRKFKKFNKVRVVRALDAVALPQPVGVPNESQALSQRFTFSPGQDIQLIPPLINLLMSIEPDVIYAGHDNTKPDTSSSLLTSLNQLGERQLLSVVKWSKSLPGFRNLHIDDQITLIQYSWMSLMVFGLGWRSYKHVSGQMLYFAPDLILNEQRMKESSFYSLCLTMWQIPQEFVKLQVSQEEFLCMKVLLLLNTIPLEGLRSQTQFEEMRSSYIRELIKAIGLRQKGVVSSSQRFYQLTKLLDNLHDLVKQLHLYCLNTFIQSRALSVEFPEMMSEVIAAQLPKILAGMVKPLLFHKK
In short: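 Using charcoal-stripped serum (2%) to limit endogenous steroids, PR-UAS-bla HEK 293T cells received compounds for 16 hr at 37C after 6 hr plating; beta-lactamase FRET fluorescence was recorded following 2 hr substrate loading at room temperature.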

[9] = qHTS assay to identify small molecule antagonists of the progesterone receptor (PR) signaling pathway - cell viability counter screen (AID 1346798); further: series mostly up to about 92 µM; nearly all actives have a fitted effect of over 50% in size
In short: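 ATP content as viability readout: CellTiter-Glo luminescence, 30 min room temperature, in PR-UAS-bla HEK293T cells after 16 hr compound/R5020 treatment at 37C and 5% CO2.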

[10] = qHTS assay to identify small molecule antagonists of the TGF-beta/Smad signaling pathway - cell viability counter screen (AID 1346824); further: nearly all actives have a fitted effect of over 50% in size
In short: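 Cytotoxicity counter-screen run in the same wells as the beta-lactamase Smad reporter read: CellTiter-Glo luminescence after 30 min at room temperature. HEK 293T SBE-bla cells had 5 hr compound exposure at 37 C with TGF-beta1 (0.25 ng/mL stock).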

[11] = qHTS assay to identify small molecule agonists of the TGF-beta/Smad signaling pathway - cell viability counter screen (AID 1346829); further: top concentration of the series differs between compounds; nearly all actives have a fitted effect of over 45% in size
In short: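 Same-well cytotoxicity: CellTiter-Glo added after the 2 hr room-temperature beta-lactamase substrate step, luminescence measured 30 min later; cells had 5 hr of compound at 37 C.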

[12] = qHTS assay to identify small molecule agonists of the TGF-beta/Smad signaling pathway (AID 1346859; active means well fitted activation curve with a large enough effect in the signal ratio in the repeat runs, not every such curve was filed as active; the % refers to the signal ratio; further: series mostly up to about 77 µM)
In short: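 Stable Smad binding element-beta-lactamase HEK 293T cells; 5 hr compound exposure at 37 C under 5% CO2; 2 hr room-temperature substrate step; fluorescence excited at 405 nm, collected at 460 nm and 530 nm.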

[13] = target: Progesterone receptor (Homo sapiens) (UniProt P06401); assay: qHTS assay to identify small molecule antagonists of the progesterone receptor (PR) signaling pathway (AID 1346795; active means well fitted inhibition curve with a large enough effect in the signal ratio in the repeat runs, not every such curve was filed as active; the % refers to the signal ratio)
In short: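 Inhibition of R5020-induced (1 nM final) beta-lactamase reporter signal in PR-UAS-bla HEK293T cells was scored by FRET fluorescence after overnight (16 hr) compound treatment.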

[14] = qHTS assay to identify small molecule agonists of the progesterone receptor (PR) signaling pathway - cell viability counter screen (AID 1346799; calls by dose curve; further: nearly all actives have a fitted effect of over 45% in size)
In short: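 Cytotoxicity in PR-bla HEK293T cells: 16 h compound, 37C; CellTiter-Glo added post-FRET read; luminescence after 30 min RT.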

[15] = target: Thyrotropin-releasing hormone receptor (Homo sapiens) (UniProt P34981); assay: qHTS assay to identify small molecule agonists of the thyrotropin-releasing hormone receptor (TRHR) signaling pathway (AID 1346891; calls by dose curve;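 further: HEK293 cells expressing TRHR with calcium dye readout; series mostly up to about 58 µM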)
Sequence of Thyrotropin-releasing hormone receptor (Homo sapiens) (P34981 whole entry, looked up): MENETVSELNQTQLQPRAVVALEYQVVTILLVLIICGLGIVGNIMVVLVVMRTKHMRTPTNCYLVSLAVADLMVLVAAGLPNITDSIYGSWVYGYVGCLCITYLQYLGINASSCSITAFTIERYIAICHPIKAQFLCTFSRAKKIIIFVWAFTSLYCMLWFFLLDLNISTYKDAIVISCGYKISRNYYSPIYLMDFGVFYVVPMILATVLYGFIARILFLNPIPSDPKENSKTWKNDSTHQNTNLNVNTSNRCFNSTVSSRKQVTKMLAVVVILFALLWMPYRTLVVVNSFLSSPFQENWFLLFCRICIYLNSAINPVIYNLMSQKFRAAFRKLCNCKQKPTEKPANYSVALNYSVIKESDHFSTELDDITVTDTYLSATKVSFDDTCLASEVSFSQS
In short: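 In 1536-format, 1500 TRHR-Hek293 cells per well grew 18 h, took up calcium dye for 2 h at 37 °C, received compound, and were read kinetically; 15-point titrations, triplicates.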

[16] = target: Thyrotropin-releasing hormone receptor (Homo sapiens) (UniProt P34981); assay: qHTS assay to identify small molecule antagonists of the thyrotropin-releasing hormone receptor (TRHR) signaling pathway (AID 1346877; active means well fitted inhibition curve with a large enough effect in the repeat runs, not every such curve was filed as active; further: series mostly up to about 51 µM)
In short: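 Intracellular calcium fluorescence, read kinetically every second over 3 min, reports TRH-evoked signalling in HEK293 cells carrying TRHR. Test compounds were added 5 min ahead of a 1 nM TRH challenge.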

[17] = target: Estrogen receptor beta (Homo sapiens) (UniProt Q92731); assay: qHTS assay to identify small molecule agonists of the estrogen receptor beta (ER-beta) signaling pathway (AID 1259377; active means well fitted activation curve with a large enough effect in the signal ratio in the repeat runs, not every such curve was filed as active; the % refers to the signal ratio)
Sequence of Estrogen receptor beta (Homo sapiens) (Q92731 whole entry, looked up): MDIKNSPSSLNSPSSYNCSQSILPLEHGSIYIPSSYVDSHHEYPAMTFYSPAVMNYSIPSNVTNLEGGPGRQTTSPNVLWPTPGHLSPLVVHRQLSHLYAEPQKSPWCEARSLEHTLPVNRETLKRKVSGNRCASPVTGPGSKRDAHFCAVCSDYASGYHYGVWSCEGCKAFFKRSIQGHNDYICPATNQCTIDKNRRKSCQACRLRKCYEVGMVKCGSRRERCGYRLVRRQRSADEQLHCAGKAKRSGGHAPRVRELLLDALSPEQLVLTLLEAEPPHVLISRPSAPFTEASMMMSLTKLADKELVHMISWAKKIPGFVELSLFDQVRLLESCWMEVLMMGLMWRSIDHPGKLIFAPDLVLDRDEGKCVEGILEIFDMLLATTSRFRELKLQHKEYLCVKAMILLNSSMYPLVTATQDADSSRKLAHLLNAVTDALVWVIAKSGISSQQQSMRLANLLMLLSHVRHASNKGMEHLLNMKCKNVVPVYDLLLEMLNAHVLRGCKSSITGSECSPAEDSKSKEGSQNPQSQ
In short: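 In HEK293T cells bearing a UAS-beta-lactamase reporter under ER-beta control, DMSO-delivered compounds were incubated for 16 hr at 37C. Activity was detected as fluorescence 2 hours after LiveBLAzer B/G FRET substrate addition.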

[18] = target: Estrogen receptor beta (Homo sapiens) (UniProt Q92731); assay: qHTS assay to identify small molecule antagonists of the estrogen receptor beta (ER-beta) signaling pathway (AID 1259378; active means well fitted inhibition curve with a large enough effect in the signal ratio in the repeat runs, not every such curve was filed as active; the % refers to the signal ratio)
In short: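 Antagonist mode: compounds added to beta-lactamase reporter HEK293T ER-beta-UAS cells stimulated with E2 (1nM final), 16 hr at 37C. LiveBLAzer B/G FRET substrate, 2 hours room temperature, fluorescence read-out.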

[19] = target: Androgen receptor (Homo sapiens) (UniProt P10275); assay: qHTS assay to identify small molecule agonists of the androgen receptor (AR) signaling pathway in the presence of an antagonist (AID 1259381; calls by dose curve; further: nearly all actives have a fitted effect of over 15% in size)
Sequence of Androgen receptor (Homo sapiens) (P10275 whole entry, looked up): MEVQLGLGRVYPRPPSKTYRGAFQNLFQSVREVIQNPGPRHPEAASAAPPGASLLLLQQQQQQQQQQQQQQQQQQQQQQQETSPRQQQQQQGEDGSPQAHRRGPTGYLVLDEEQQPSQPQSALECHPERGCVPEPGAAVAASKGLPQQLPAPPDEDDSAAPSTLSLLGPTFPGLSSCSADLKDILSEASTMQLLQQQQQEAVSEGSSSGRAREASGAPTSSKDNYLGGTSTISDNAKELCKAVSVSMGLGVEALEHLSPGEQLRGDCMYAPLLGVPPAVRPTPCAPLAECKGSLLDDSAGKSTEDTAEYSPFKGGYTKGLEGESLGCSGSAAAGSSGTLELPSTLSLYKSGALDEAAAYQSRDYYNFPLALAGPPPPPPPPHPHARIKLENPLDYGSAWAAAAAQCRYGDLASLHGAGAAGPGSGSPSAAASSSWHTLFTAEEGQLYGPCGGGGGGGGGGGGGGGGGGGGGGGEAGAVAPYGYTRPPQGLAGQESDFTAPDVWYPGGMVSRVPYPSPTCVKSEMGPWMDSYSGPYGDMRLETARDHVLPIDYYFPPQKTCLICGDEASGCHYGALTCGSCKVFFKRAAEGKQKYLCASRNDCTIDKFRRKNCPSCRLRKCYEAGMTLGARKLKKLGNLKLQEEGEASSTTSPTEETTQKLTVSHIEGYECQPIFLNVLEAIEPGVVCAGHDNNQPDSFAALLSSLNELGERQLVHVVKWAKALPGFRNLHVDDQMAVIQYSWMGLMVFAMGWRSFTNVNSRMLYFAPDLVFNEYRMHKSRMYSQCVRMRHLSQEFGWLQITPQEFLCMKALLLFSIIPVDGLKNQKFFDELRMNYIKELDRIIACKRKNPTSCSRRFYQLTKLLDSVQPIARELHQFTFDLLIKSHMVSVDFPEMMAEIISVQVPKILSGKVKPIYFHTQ
In short: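 MDA-kb2 cells, 3,000/well, rested 5hr at 37C/0% CO2 → nilutamide 3.0uM final or buffer → compounds, 15 conc. → 16hr at 37C → ONE-Glo, 30min RT → luminescence.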

Structure (SMILES): CCCCN1C=CN(C)C1
- activity change, negative = cytotoxicity [1]: 0.886% [at 19 µM]
- activity change, negative = cytotoxicity [2]: 2.46% [at 19 µM]
- activity change, negative = cytotoxicity [3]: -4.66% [at 19 µM]
- activation [4]: 0.706% [at 19 µM]
- cAMP activity change [5]: -4.22% [at 18.9 µM]
- activity change, negative = inhibition [6]: 1.39% [at 19 µM]
- activity change, negative = cytotoxicity [7]: 0.508% [at 19 µM]
- Potency [8]: 2460 nM (active)
- activity change, negative = cytotoxicity [9]: -2.54% [at 18.9 µM]
- viability change, negative = cytotoxic [10]: -11.6% [at 15.8 µM]
- activity change, negative = cytotoxicity [11]: -1.56% [at 15.8 µM]
- activation [12]: 4.63% [at 15.8 µM]

Structure (SMILES): CC(C(=O)O)c1cccc(Oc2ccccc2)c1 (configuration not stated)
- Potency [2]: inactive
- outcome [3]: inactive
- Potency [7]: inactive
- Potency [8]: inactive
- Potency [13]: inactive
- Potency [9]: inactive
- Potency [14]: inactive
- outcome [10]: inactive
- outcome [12]: inactive
- Potency [15]: inactive

Structure (SMILES): CC[C@H]1OC(=O)[C@H](C)[C@@H](O[C@H]2C[C@@](C)(OC)[C@@H](O)[C@H](C)O2)[C@H](C)[C@@H](O[C@@H]2O[C@H](C)C[C@H](N(C)C)[C@H]2O)[C@](C)(OC)C[C@@H](C)C(=O)[C@H](C)[C@@H](O)[C@]1(C)O
- Potency [1]: inactive
- Potency [2]: inactive
- outcome [3]: inactive
- outcome [4]: inactive
- Potency [7]: inactive
- Potency [13]: inactive
- Potency [9]: inactive
- Potency [14]: inactive
- outcome [10]: inactive
- outcome [11]: inactive
- outcome [12]: inactive
- outcome [16]: inactive
- Potency [15]: inactive

Structure (SMILES): CN(C)C(=O)Oc1cccc([N+](C)(C)C)c1
- Potency [2]: inactive
- outcome [3]: inactive
- outcome [4]: inactive
- outcome [5]: inactive
- outcome [6]: inactive
- Potency [7]: inactive
- Potency [8]: inactive
- Potency [9]: inactive
- Potency [14]: inactive
- outcome [10]: inactive
- outcome [11]: inactive
- outcome [12]: inactive
- Potency [15]: inactive

Structure (SMILES): O=C(O)c1cc(C(=O)O)cc(C(=O)O)c1
- Potency [1]: inactive
- Potency [2]: inactive
- outcome [3]: inactive
- outcome [4]: inactive
- outcome [5]: inactive
- Potency [7]: inactive
- Potency [8]: inactive
- Potency [13]: inactive
- Potency [9]: inactive
- Potency [14]: inactive
- outcome [10]: inactive
- outcome [11]: inactive
- outcome [12]: inactive
- outcome [16]: inactive
- Potency [15]: inactive

Structure (SMILES): CC1=NS(=O)(=O)c2cc(Cl)ccc2N1
- Potency [2]: inactive
- outcome [3]: inactive
- outcome [4]: inactive
- outcome [5]: inactive
- Potency [7]: inactive
- Potency [8]: inactive
- Potency [13]: inactive
- Potency [9]: inactive
- Potency [14]: inactive
- outcome [10]: inactive

Structure (SMILES): CC(=O)O[C@@]12CO[C@@H]1C[C@H](O)[C@@]1(C)C(=O)[C@H](O)C3=C(C)[C@@H](OC(=O)[C@H](O)[C@@H](NC(=O)OC(C)(C)C)c4ccccc4)C[C@@](O)([C@@H](OC(=O)c4ccccc4)[C@H]21)C3(C)C
- Potency [17]: inactive
- Potency [18]: inactive
- Potency [2]: inactive
- Potency [19]: inactive
- outcome [3]: inactive
- outcome [4]: inactive
- Potency [7]: inactive
- Potency [8]: inactive
- Potency [13]: inactive
- outcome [10]: inactive
- outcome [11]: inactive
- outcome [12]: inactive

Structure (SMILES): COc1ccnc(CS(=O)c2nc3cc(OC(F)F)ccc3[nH]2)c1OC (configuration not stated)
- outcome [3]: inactive
- outcome [4]: inactive
- outcome [5]: inactive
- Potency [7]: inactive
- Potency [14]: inactive
- outcome [11]: inactive
- outcome [12]: inactive

Structure (SMILES): Cc1onc(-c2c(Cl)cccc2Cl)c1C(=O)Cl
- Potency [17]: inactive
- Potency [18]: inactive
- Potency [1]: inactive
- outcome [3]: inactive
- outcome [5]: inactive
- Potency [7]: inactive
- Potency [8]: inactive
- Potency [13]: inactive
- Potency [9]: inactive
- Potency [14]: inactive
- outcome [10]: inactive
- outcome [11]: inactive
- outcome [12]: inactive
- outcome [16]: inactive
- Potency [15]: inactive
